# Paper PMC11006913
# What was measured:
# Test in all cases: PBM; 200 nM protein, PBS
# Conditions in all cases: dsDNA, one strand shown
# [1] = biological target: T1, VENTX (Homo sapiens, UniProt O95231 78-163, R121Q)
# T1 sequence: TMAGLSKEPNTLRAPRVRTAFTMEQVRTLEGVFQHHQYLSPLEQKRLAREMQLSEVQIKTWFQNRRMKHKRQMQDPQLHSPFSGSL
# [2] = biological target: HOXA4 (Homo sapiens, UniProt Q00056 201-287, W262R)
# [3] = biological target: HOXA7 (Homo sapiens, UniProt P31268 116-202)
# [4] = biological target: ALX4 (Homo sapiens, UniProt Q9H161 200-286)
# [5] = biological target: PRRX1 (Homo sapiens, UniProt P54821 80-166, F113S)
# [6] = biological target: HOXB6 (Homo sapiens, UniProt P17509 132-218, K202E)
# [7] = biological target: ALX4 (Homo sapiens, UniProt Q9H161 200-286, Q225E)
# [8] = biological target: HOXA2 (Homo sapiens, UniProt O43364 129-215, R185T)
# [9] = biological target: HOXA4 (Homo sapiens, UniProt Q00056 201-287, R217L)
# [10] = biological target: MSX2 (Homo sapiens, UniProt P35548 130-214, R199I)
# [11] = biological target: HOXA4 (Homo sapiens, UniProt Q00056 201-287)
# [12] = biological target: MSX2 (Homo sapiens, UniProt P35548 130-214)
# [13] = biological target: VAX1 (Homo sapiens, UniProt Q5SQQ9 86-172)
# [14] = biological target: MSX2 (Homo sapiens, UniProt P35548 130-214, F161Y)
# [15] = biological target: VAX1 (Homo sapiens, UniProt Q5SQQ9 86-172, T142I)
# [16] = biological target: HOXA7 (Homo sapiens, UniProt P31268 116-202, W177C)
# [17] = biological target: HOXA4 (Homo sapiens, UniProt Q00056 201-287, W262F)
# [18] = biological target: PRRX1 (Homo sapiens, UniProt P54821 80-166)
# [19] = biological target: VAX1 (Homo sapiens, UniProt Q5SQQ9 86-172, K157R)
# [20] = biological target: HOXB6 (Homo sapiens, UniProt P17509 132-218)
# Chain of HOXB6 (Homo sapiens, UniProt P17509 132-218) (P17509 132-218): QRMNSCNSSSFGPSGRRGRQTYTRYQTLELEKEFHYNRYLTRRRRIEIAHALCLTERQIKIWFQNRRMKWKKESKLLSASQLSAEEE
# Chain of MSX2 (Homo sapiens, UniProt P35548 130-214, R199I) (P35548 130-214 R199I): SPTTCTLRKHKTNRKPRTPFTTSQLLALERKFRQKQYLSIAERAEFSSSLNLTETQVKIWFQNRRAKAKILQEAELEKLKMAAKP
# Chain of HOXA7 (Homo sapiens, UniProt P31268 116-202, W177C) (P31268 116-202 W177C): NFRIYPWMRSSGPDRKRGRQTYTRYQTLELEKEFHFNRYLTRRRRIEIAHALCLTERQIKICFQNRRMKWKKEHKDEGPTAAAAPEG
# Chain of PRRX1 (Homo sapiens, UniProt P54821 80-166, F113S) (P54821 80-166 F113S): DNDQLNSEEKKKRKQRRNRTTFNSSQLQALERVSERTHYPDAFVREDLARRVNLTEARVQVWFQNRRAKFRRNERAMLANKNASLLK
# Chain of HOXA4 (Homo sapiens, UniProt Q00056 201-287) (Q00056 201-287): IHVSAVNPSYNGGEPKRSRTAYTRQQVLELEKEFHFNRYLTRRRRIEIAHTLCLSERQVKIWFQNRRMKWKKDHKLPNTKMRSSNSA
# Chain of ALX4 (Homo sapiens, UniProt Q9H161 200-286) (Q9H161 200-286): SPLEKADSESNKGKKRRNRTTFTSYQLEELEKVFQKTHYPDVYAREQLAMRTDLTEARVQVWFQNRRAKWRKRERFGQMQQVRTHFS
# Chain of MSX2 (Homo sapiens, UniProt P35548 130-214, F161Y) (P35548 130-214 F161Y): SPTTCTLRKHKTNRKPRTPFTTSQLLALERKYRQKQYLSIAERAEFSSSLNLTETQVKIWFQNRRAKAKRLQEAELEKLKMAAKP
# Chain of HOXA2 (O43364 129-215 R185T): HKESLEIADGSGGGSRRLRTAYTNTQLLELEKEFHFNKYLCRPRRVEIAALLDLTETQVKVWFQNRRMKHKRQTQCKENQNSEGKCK
# Chain of HOXB6 (Homo sapiens, UniProt P17509 132-218, K202E) (P17509 132-218 K202E): as the sequence (P17509 132-218) above, with K71E counted along it
# Chain of ALX4 (Homo sapiens, UniProt Q9H161 200-286, Q225E) (Q9H161 200-286 Q225E): as the sequence (Q9H161 200-286) above, with Q26E counted along it
# Chain of MSX2 (Homo sapiens, UniProt P35548 130-214) (P35548 130-214): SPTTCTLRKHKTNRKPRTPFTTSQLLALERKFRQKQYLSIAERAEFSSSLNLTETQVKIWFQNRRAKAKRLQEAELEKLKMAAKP
# Chain of HOXA4 (Homo sapiens, UniProt Q00056 201-287, W262R) (Q00056 201-287 W262R): as the sequence (Q00056 201-287) above, with W62R counted along it
# Chain of VAX1 (Homo sapiens, UniProt Q5SQQ9 86-172, T142I) (Q5SQQ9 86-172 T142I): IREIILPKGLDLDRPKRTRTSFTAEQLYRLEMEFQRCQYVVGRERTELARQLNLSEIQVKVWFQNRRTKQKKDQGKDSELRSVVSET
# Chain of HOXA7 (Homo sapiens, UniProt P31268 116-202) (P31268 116-202): as the sequence (P31268 116-202 W177C) above, with C62W counted along it
# Chain of PRRX1 (Homo sapiens, UniProt P54821 80-166) (P54821 80-166): as the sequence (P54821 80-166 F113S) above, with S34F counted along it
# Chain of VAX1 (Homo sapiens, UniProt Q5SQQ9 86-172) (Q5SQQ9 86-172): as the sequence (Q5SQQ9 86-172 T142I) above, with I57T counted along it
# Chain of VAX1 (Homo sapiens, UniProt Q5SQQ9 86-172, K157R) (Q5SQQ9 86-172 K157R): as the sequence (Q5SQQ9 86-172 T142I) above, with I57T, K72R counted along it
# Chain of HOXA4 (Homo sapiens, UniProt Q00056 201-287, R217L) (Q00056 201-287 R217L): as the sequence (Q00056 201-287) above, with R17L counted along it
# Chain of HOXA4 (Homo sapiens, UniProt Q00056 201-287, W262F) (Q00056 201-287 W262F): as the sequence (Q00056 201-287) above, with W62F counted along it
Sequence,binding signal [1],binding signal [2],binding signal [3],binding signal [4],binding signal [5],binding signal [6],binding signal [7],binding signal [8],binding signal [9],binding signal [10],binding signal [11],binding signal [12],binding signal [13],binding signal [14],binding signal [15],binding signal [16],binding signal [17],binding signal [18],binding signal [19],binding signal [20]
CCAATTAA,"12.2 upbm affinity estimate (log intensity, higher = more binding, comparable within an allelic series)","10.6 upbm affinity estimate (log intensity, higher = more binding, comparable within an allelic series)","11.5 upbm affinity estimate (log intensity, higher = more binding, comparable within an allelic series)","14.3 upbm affinity estimate (log intensity, higher = more binding, comparable within an allelic series)","11.6 upbm affinity estimate (log intensity, higher = more binding, comparable within an allelic series)","10 upbm affinity estimate (log intensity, higher = more binding, comparable within an allelic series)","14.1 upbm affinity estimate (log intensity, higher = more binding, comparable within an allelic series)","12.9 upbm affinity estimate (log intensity, higher = more binding, comparable within an allelic series)","12 upbm affinity estimate (log intensity, higher = more binding, comparable within an allelic series)","13.3 upbm affinity estimate (log intensity, higher = more binding, comparable within an allelic series)","13.6 upbm affinity estimate (log intensity, higher = more binding, comparable within an allelic series)","14.2 upbm affinity estimate (log intensity, higher = more binding, comparable within an allelic series)","13 upbm affinity estimate (log intensity, higher = more binding, comparable within an allelic series)","13.8 upbm affinity estimate (log intensity, higher = more binding, comparable within an allelic series)","12.7 upbm affinity estimate (log intensity, higher = more binding, comparable within an allelic series)","8.83 upbm affinity estimate (log intensity, higher = more binding, comparable within an allelic series)","11.3 upbm affinity estimate (log intensity, higher = more binding, comparable within an allelic series)","13.6 upbm affinity estimate (log intensity, higher = more binding, comparable within an allelic series)","13 upbm affinity estimate (log intensity, higher = more binding, comparable within an allelic series)","11.9 upbm affinity estimate (log intensity, higher = more binding, comparable within an allelic series)"
AACAATTA,"11.7 upbm affinity estimate (log intensity, higher = more binding, comparable within an allelic series)","10.6 upbm affinity estimate (log intensity, higher = more binding, comparable within an allelic series)","11.2 upbm affinity estimate (log intensity, higher = more binding, comparable within an allelic series)","13.6 upbm affinity estimate (log intensity, higher = more binding, comparable within an allelic series)","11.1 upbm affinity estimate (log intensity, higher = more binding, comparable within an allelic series)","10 upbm affinity estimate (log intensity, higher = more binding, comparable within an allelic series)","12.8 upbm affinity estimate (log intensity, higher = more binding, comparable within an allelic series)",,"11.9 upbm affinity estimate (log intensity, higher = more binding, comparable within an allelic series)","12.8 upbm affinity estimate (log intensity, higher = more binding, comparable within an allelic series)","13.6 upbm affinity estimate (log intensity, higher = more binding, comparable within an allelic series)","13.9 upbm affinity estimate (log intensity, higher = more binding, comparable within an allelic series)",,"13.5 upbm affinity estimate (log intensity, higher = more binding, comparable within an allelic series)",,"8.96 upbm affinity estimate (log intensity, higher = more binding, comparable within an allelic series)","11.3 upbm affinity estimate (log intensity, higher = more binding, comparable within an allelic series)",,,
CAATTAAG,"12 upbm affinity estimate (log intensity, higher = more binding, comparable within an allelic series)","10.6 upbm affinity estimate (log intensity, higher = more binding, comparable within an allelic series)","11.5 upbm affinity estimate (log intensity, higher = more binding, comparable within an allelic series)","13.9 upbm affinity estimate (log intensity, higher = more binding, comparable within an allelic series)","11.3 upbm affinity estimate (log intensity, higher = more binding, comparable within an allelic series)","9.95 upbm affinity estimate (log intensity, higher = more binding, comparable within an allelic series)","13.4 upbm affinity estimate (log intensity, higher = more binding, comparable within an allelic series)","12.9 upbm affinity estimate (log intensity, higher = more binding, comparable within an allelic series)","12.1 upbm affinity estimate (log intensity, higher = more binding, comparable within an allelic series)","12.8 upbm affinity estimate (log intensity, higher = more binding, comparable within an allelic series)","13.8 upbm affinity estimate (log intensity, higher = more binding, comparable within an allelic series)","13.9 upbm affinity estimate (log intensity, higher = more binding, comparable within an allelic series)","13 upbm affinity estimate (log intensity, higher = more binding, comparable within an allelic series)","13.4 upbm affinity estimate (log intensity, higher = more binding, comparable within an allelic series)","12.8 upbm affinity estimate (log intensity, higher = more binding, comparable within an allelic series)","8.83 upbm affinity estimate (log intensity, higher = more binding, comparable within an allelic series)","11.7 upbm affinity estimate (log intensity, higher = more binding, comparable within an allelic series)","13.3 upbm affinity estimate (log intensity, higher = more binding, comparable within an allelic series)","12.5 upbm affinity estimate (log intensity, higher = more binding, comparable within an allelic series)","11.8 upbm affinity estimate (log intensity, higher = more binding, comparable within an allelic series)"
CAATTATG,,,,"13.8 upbm affinity estimate (log intensity, higher = more binding, comparable within an allelic series)","11.3 upbm affinity estimate (log intensity, higher = more binding, comparable within an allelic series)","9.97 upbm affinity estimate (log intensity, higher = more binding, comparable within an allelic series)","13.1 upbm affinity estimate (log intensity, higher = more binding, comparable within an allelic series)","12.5 upbm affinity estimate (log intensity, higher = more binding, comparable within an allelic series)",,"12.8 upbm affinity estimate (log intensity, higher = more binding, comparable within an allelic series)",,"13.9 upbm affinity estimate (log intensity, higher = more binding, comparable within an allelic series)",,"13.5 upbm affinity estimate (log intensity, higher = more binding, comparable within an allelic series)",,,,"13.5 upbm affinity estimate (log intensity, higher = more binding, comparable within an allelic series)",,"11.7 upbm affinity estimate (log intensity, higher = more binding, comparable within an allelic series)"
ACCAATTA,"12.2 upbm affinity estimate (log intensity, higher = more binding, comparable within an allelic series)",,"11.2 upbm affinity estimate (log intensity, higher = more binding, comparable within an allelic series)","14.2 upbm affinity estimate (log intensity, higher = more binding, comparable within an allelic series)","11.5 upbm affinity estimate (log intensity, higher = more binding, comparable within an allelic series)","9.84 upbm affinity estimate (log intensity, higher = more binding, comparable within an allelic series)","13.8 upbm affinity estimate (log intensity, higher = more binding, comparable within an allelic series)","12.8 upbm affinity estimate (log intensity, higher = more binding, comparable within an allelic series)",,"13.4 upbm affinity estimate (log intensity, higher = more binding, comparable within an allelic series)",,"14.2 upbm affinity estimate (log intensity, higher = more binding, comparable within an allelic series)","12.8 upbm affinity estimate (log intensity, higher = more binding, comparable within an allelic series)","13.8 upbm affinity estimate (log intensity, higher = more binding, comparable within an allelic series)","12.4 upbm affinity estimate (log intensity, higher = more binding, comparable within an allelic series)","8.84 upbm affinity estimate (log intensity, higher = more binding, comparable within an allelic series)",,"13.6 upbm affinity estimate (log intensity, higher = more binding, comparable within an allelic series)","12.7 upbm affinity estimate (log intensity, higher = more binding, comparable within an allelic series)","11.7 upbm affinity estimate (log intensity, higher = more binding, comparable within an allelic series)"
CAATTAAA,"11.7 upbm affinity estimate (log intensity, higher = more binding, comparable within an allelic series)","10.5 upbm affinity estimate (log intensity, higher = more binding, comparable within an allelic series)","11.8 upbm affinity estimate (log intensity, higher = more binding, comparable within an allelic series)","14 upbm affinity estimate (log intensity, higher = more binding, comparable within an allelic series)","11.2 upbm affinity estimate (log intensity, higher = more binding, comparable within an allelic series)","10 upbm affinity estimate (log intensity, higher = more binding, comparable within an allelic series)","13.5 upbm affinity estimate (log intensity, higher = more binding, comparable within an allelic series)","12.6 upbm affinity estimate (log intensity, higher = more binding, comparable within an allelic series)","12.1 upbm affinity estimate (log intensity, higher = more binding, comparable within an allelic series)","13.1 upbm affinity estimate (log intensity, higher = more binding, comparable within an allelic series)","13.6 upbm affinity estimate (log intensity, higher = more binding, comparable within an allelic series)","14 upbm affinity estimate (log intensity, higher = more binding, comparable within an allelic series)","12.8 upbm affinity estimate (log intensity, higher = more binding, comparable within an allelic series)","13.7 upbm affinity estimate (log intensity, higher = more binding, comparable within an allelic series)","12.7 upbm affinity estimate (log intensity, higher = more binding, comparable within an allelic series)","8.84 upbm affinity estimate (log intensity, higher = more binding, comparable within an allelic series)","11.3 upbm affinity estimate (log intensity, higher = more binding, comparable within an allelic series)","13.3 upbm affinity estimate (log intensity, higher = more binding, comparable within an allelic series)","12.8 upbm affinity estimate (log intensity, higher = more binding, comparable within an allelic series)","12.1 upbm affinity estimate (log intensity, higher = more binding, comparable within an allelic series)"
GTAATTGA,,"10.4 upbm affinity estimate (log intensity, higher = more binding, comparable within an allelic series)","11.2 upbm affinity estimate (log intensity, higher = more binding, comparable within an allelic series)","13.8 upbm affinity estimate (log intensity, higher = more binding, comparable within an allelic series)","11 upbm affinity estimate (log intensity, higher = more binding, comparable within an allelic series)",,"12.8 upbm affinity estimate (log intensity, higher = more binding, comparable within an allelic series)","12.5 upbm affinity estimate (log intensity, higher = more binding, comparable within an allelic series)","12 upbm affinity estimate (log intensity, higher = more binding, comparable within an allelic series)","12.5 upbm affinity estimate (log intensity, higher = more binding, comparable within an allelic series)","13.5 upbm affinity estimate (log intensity, higher = more binding, comparable within an allelic series)","13.7 upbm affinity estimate (log intensity, higher = more binding, comparable within an allelic series)","12.8 upbm affinity estimate (log intensity, higher = more binding, comparable within an allelic series)","13.4 upbm affinity estimate (log intensity, higher = more binding, comparable within an allelic series)","12.4 upbm affinity estimate (log intensity, higher = more binding, comparable within an allelic series)","8.88 upbm affinity estimate (log intensity, higher = more binding, comparable within an allelic series)","11.2 upbm affinity estimate (log intensity, higher = more binding, comparable within an allelic series)","13.3 upbm affinity estimate (log intensity, higher = more binding, comparable within an allelic series)","12.6 upbm affinity estimate (log intensity, higher = more binding, comparable within an allelic series)",
CCCAATTA,"11.7 upbm affinity estimate (log intensity, higher = more binding, comparable within an allelic series)",,,"13.9 upbm affinity estimate (log intensity, higher = more binding, comparable within an allelic series)","11.3 upbm affinity estimate (log intensity, higher = more binding, comparable within an allelic series)",,"13.5 upbm affinity estimate (log intensity, higher = more binding, comparable within an allelic series)","12.5 upbm affinity estimate (log intensity, higher = more binding, comparable within an allelic series)",,"13 upbm affinity estimate (log intensity, higher = more binding, comparable within an allelic series)",,"14 upbm affinity estimate (log intensity, higher = more binding, comparable within an allelic series)","12.7 upbm affinity estimate (log intensity, higher = more binding, comparable within an allelic series)","13.7 upbm affinity estimate (log intensity, higher = more binding, comparable within an allelic series)","12.3 upbm affinity estimate (log intensity, higher = more binding, comparable within an allelic series)",,,"13.4 upbm affinity estimate (log intensity, higher = more binding, comparable within an allelic series)","12.6 upbm affinity estimate (log intensity, higher = more binding, comparable within an allelic series)",
ATTAATGC,,,"11 upbm affinity estimate (log intensity, higher = more binding, comparable within an allelic series)",,,,,,,,,,,,,"8.84 upbm affinity estimate (log intensity, higher = more binding, comparable within an allelic series)",,,,
CAATTAGA,"11.8 upbm affinity estimate (log intensity, higher = more binding, comparable within an allelic series)",,,"13.8 upbm affinity estimate (log intensity, higher = more binding, comparable within an allelic series)","10.9 upbm affinity estimate (log intensity, higher = more binding, comparable within an allelic series)",,"12.8 upbm affinity estimate (log intensity, higher = more binding, comparable within an allelic series)","12.5 upbm affinity estimate (log intensity, higher = more binding, comparable within an allelic series)",,"12.6 upbm affinity estimate (log intensity, higher = more binding, comparable within an allelic series)",,"13.8 upbm affinity estimate (log intensity, higher = more binding, comparable within an allelic series)","12.6 upbm affinity estimate (log intensity, higher = more binding, comparable within an allelic series)","13.4 upbm affinity estimate (log intensity, higher = more binding, comparable within an allelic series)","12.2 upbm affinity estimate (log intensity, higher = more binding, comparable within an allelic series)",,,"13.2 upbm affinity estimate (log intensity, higher = more binding, comparable within an allelic series)","12.3 upbm affinity estimate (log intensity, higher = more binding, comparable within an allelic series)",
